# PERK inhibitor: block of dimerizer-induced PERK translation repression, primary screen, PERK inhibitor project, CHO PERK-DD cells, SEAP luminescence, HTS; Eukaryotic translation initiation factor 2-alpha kinase 3 (Homo sapiens), Q9NZJ5; CHO PERK-DD fusion, SEAP luminescence translation reporter; inhibition, % at 5.6 µM; hit rate 0.17% among 220,000; AID 1416, 2008;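 active = inhibition above the mean inhibition of all tested compounds plus 3 SD, set separately per screening campaign, cut at about 2.9% in these data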;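 note: PERK kinase domain activated by AP20187 dimerizer at 100 nM; 0% = DMSO with dimerizer and 100% = rapamycin at 8.4 µM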
# PABP polyA inh: PABP poly(A) RNA binding inhibitors, primary screen, biochemical, fluorescence polarization, uHTS; inhibition, % at 35 µM; Polyadenylate-binding protein 1 (Homo sapiens), P11940; hit rate 1% among 290,000; AID 2014, 2009;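 note: calls also rest on retests at 20 µM and on dose response follow-up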
# eIF4H inh: human eIF4H binding inhibitors, primary screen, translation initiation inhibitor project, biochemical, uHTS, fluorescence polarization | Eukaryotic translation initiation factor 4H (Homo sapiens), Q15056 | hit rate 0.94% among 290,000 | inhibition, % at 35 µM | eIF4H fluorescence polarization binding assay;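 note: calls also rest on retests at 20 µM and on dose response follow-up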
# MLLE-PAM2 inh: inhibitors of PABP1 MLLE–PAM2 peptide binding, primary screen, biochemical, fluorescence polarization, FITC-PAM2, GST-MLLE | hit rate 0.36% among 360,000 | AID 588489, 2011 | Polyadenylate-binding protein 1 (Homo sapiens), P11940 | inhibition, % at 20 µM; in the data active = inhibition above about 35%, passing the limit was not always enough;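 note: plate controls were DMSO wells with GST-MLLE for no effect and wells lacking GST-MLLE protein for full effect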
# eIF4E 4G PPI: eIF4E–eIF4G protein interaction inhibitors, primary screen, biochemical, uHTS, TR-FRET, eIF4GI fragment. inhibition, % at 21.7 µM. Eukaryotic translation initiation factor 4E (Mus musculus) + Eukaryotic translation …. hit rate 0.37% among 220,000. TR-FRET eIF4E-eIF4GI(517-606) binding, 2 h;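 active = inhibition above about 30%, limit read from the data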;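 note: 0% = full FRET control wells and 100% = background wells lacking eIF4GI fragment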
# PfM18AAP inh-1: PfM18AAP inhibitors, malaria aminopeptidase, primary screen, biochemical, QFRET, recombinant enzyme. H-Glu-NHMec fluorogenic cleavage. M18 aspartyl aminopeptidase (Plasmodium falciparum 3D7). hit rate 1.2% among 290,000. AID 1822, 2009. inhibition, % at 7.35 µM;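 active = inhibition above the campaign mean inhibition over all tested compounds plus 3 SD, cut at about 28% in these data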;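 note: 0% = plate median of test compound wells and 100% = 2 mM ZnCl2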
# PfM18AAP inh-2: PfM18AAP inhibitors, malaria aminopeptidase, confirmation, biochemical, QFRET, recombinant enzyme, triplicate; shares compounds with PfM18AAP inh-1; H-Glu-NHMec fluorogenic cleavage; inhibition, % at 7.35 µM; hit rate 28% among 2,400; AID 2170, 2009;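 active = mean inhibition over replicate wells above the hit cutoff set for the earlier primary screen, cut at about 29% in these data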;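 note: 0% = median of test compound wells and 100% = 2 mM ZnCl2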
# CTSL1 counter: cathepsin L1 inhibitors, retest, confirmation, counter-screen for PFM18AAP inhibitor project, biochemical, QFRET, triplicate | shares compounds with PfM18AAP inh-1 | purified cathepsin L1, Z-Leu-Arg-MCA fluorescence | inhibition, % at 5.96 µM | 2,400 tested, under 10 active;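 active = average inhibition across replicates above the hit cutoff set in the earlier primary screen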;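 note: 0% = median of test compound wells and 100% = Z-Phe-Ala-diazomethylketone 1 µM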
# Target sequence (P07711 whole entry, looked up): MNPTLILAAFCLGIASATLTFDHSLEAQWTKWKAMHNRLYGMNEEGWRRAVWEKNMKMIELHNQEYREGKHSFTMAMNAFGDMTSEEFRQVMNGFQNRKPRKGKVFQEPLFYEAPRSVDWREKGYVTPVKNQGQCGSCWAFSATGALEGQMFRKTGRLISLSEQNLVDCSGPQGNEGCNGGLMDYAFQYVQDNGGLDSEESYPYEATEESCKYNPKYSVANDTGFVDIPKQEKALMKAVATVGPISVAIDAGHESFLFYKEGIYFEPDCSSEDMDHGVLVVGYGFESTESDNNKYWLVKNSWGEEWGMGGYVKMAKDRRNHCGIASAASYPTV
# The depositor's hits bear a star; / = not tested or not shown. This is a sample that favours compounds with a hit; in the whole collection about 2.4% have one here. Unless noted, the rule behind the calls is not given here.
SMILES,PERK inhibitor,PABP polyA inh,eIF4H inh,MLLE-PAM2 inh,eIF4E 4G PPI,PfM18AAP inh-1,PfM18AAP inh-2,CTSL1 counter
O=C1c2ccccc2C(=O)N1/N=C/c1ccc(O)c(O)c1O,-0.3,68.2*,98.4*,33.4,98.4*,65.5*,39.5*,1.9
Cn1c(N)c(C(=O)Nc2ccccc2F)sc1=S,2.2,0.3,-10.1,8.0,3.0,9.3,/,/
Oc1ccc(C(=S)N2CCCC2)cc1,/,-3.4,1.4,35.6,/,32.8*,-18.4,-1.4
Nc1cc2c(cc1O)CCCC2,-0.6,5.2,6.4,-14.2,2.0,32.6*,57.8*,1.2
COc1ccc(Cc2nc3ccc(C(=O)NCCc4cccc(C)n4)cc3o2)cc1,/,/,/,-0.7,/,-0.1,/,/
CN1C(=O)N(C)c2ccc(Br)c3cccc1c23,/,8.4,-4.2,-3.6,/,-4.3,/,/
O=C(/C=C(\c1ccc(Cl)cc1)n1cncn1)c1ccc(Cl)cc1,0.1,-3.3,-2.0,-6.0,4.2,72.9*,15.2,4.5
COc1ccc(OC)c(N=c2oc3cc(O)ccc3cc2C(N)=O)c1,0.0,-7.4,5.7,-2.6,0.1,6.0,/,/
C=C(C(=O)Nc1ccccc1)c1ccc(C)cc1,/,/,/,16.6,/,/,/,/
CCCn1cnc2c(=S)nc(N)[nH]c21,3.4*,2.6,-0.9,6.4,-0.5,57.3*,-19.7,3.2
CCN(CC)C(=O)c1csc(Nc2cccc3ccccc23)n1,/,-11.0,-11.0,1.4,/,31.8*,-17.9,3.8
CCn1c(=O)n(CC)c2cc(N3CCCC3)c(NC(=O)c3c(F)cccc3F)cc21,/,0.4,-21.9,2.6,/,35.2*,-20.2,1.9
CC(=O)c1c(O)cc(C)n(Nc2nc(C)cc(C)n2)c1=O,0.3,12.4,-1.7,20.9,-3.5,33.6*,-27.8,2.0
CCCc1cc(=O)n(-c2nc3ccccc3s2)[nH]1,-0.1,14.0,19.6,8.0,-5.6,4.4,/,/
CC12CCC(=O)N1C(C(=O)NCCc1ccc(S(N)(=O)=O)cc1)CS2 (centres undefined),/,0.9,-11.5,18.3,/,-3.0,/,/
CCN(C(=S)NCc1ccccc1)c1ccccc1,0.2,1.2,13.9,-117.5,-1.6,-4.7,/,/
COc1ccc(Cc2nnc(N/N=C/c3ccc(O)cc3O)[nH]c2=O)cc1OC,0.3,-0.4,12.1,-30.7,1.1,39.1*,45.6*,1.1
CCCCN1CCCCC1(C)C(=O)NCc1cccc(OC)c1 (centres undefined),/,/,/,-7.8,/,/,/,/
COc1cccc(-n2c(CCn3nc(C)c([N+](=O)[O-])c3C)n[nH]c2=S)c1,0.2,5.9,-7.0,0.7,13.6,31.8*,1.6,-0.3
Oc1c(C(c2ccc(F)cc2)N2CCc3ccccc3C2)sc2ncnn12 (centres undefined),0.6,-10.2,7.3,10.0,-2.4,53.3*,25.3,-4.7
O=C(/C=C(\c1ccccc1)n1cncn1)c1ccccc1,1.0,22.9,-6.1,-5.0,-1.3,22.9,/,/
CCCCCCCNC(=O)C1(CC2CC(c3ccc(Cl)cc3)=NO2)CCN(C(=O)c2cc(OCC)c(OCC)c(OCC)c2)CC1 (centres undefined),/,2.3,-14.8,1.5,/,4.6,/,/
CCN(CC)c1ccc(NS(=O)(=O)c2ccc(-c3ccc(=O)[nH]n3)o2)c(C)c1,/,32.0,39.1,13.1,/,45.3*,11.6,-1.3
O=C(NNC(=O)c1cc(O)c(O)c(O)c1)NC1CCCCC1,1.0,4.8,9.4,18.0,4.0,46.5*,11.4,-2.9
O=C(Nc1cccnc1)c1cccs1,0.9,-7.5,-12.5,-0.1,22.4,2.2,/,/
SMILES,PERK inhibitor,PABP polyA inh,eIF4H inh,MLLE-PAM2 inh,eIF4E 4G PPI,PfM18AAP inh-1,PfM18AAP inh-2,CTSL1 counter
CCc1c(C)sc(NC(=O)/C=C/C(=O)O)c1C(N)=O,-0.3,-1.8,15.3,15.7,0.6,33.6*,-41.7,-0.9
COCc1cc(C)nc2sc(C(=O)NCCO)c(-n3cccc3)c12,2.1,3.4,-3.4,-3.1,-0.5,-2.5,/,/
CC1CC(C)CN(S(=O)(=O)c2ccc(NN)nc2)C1 (centres undefined),-0.1,-9.4,-7.1,5.6,3.5,45.9*,33.4*,0.7
O=C(c1nc2ccccn2c1CNCCCn1ncc2ccccc21)N1CCOCC1,1.6,-2.3,0.0,-9.4,-3.7,2.2,/,/
COc1cc(/C=C2\NC(=S)N(C)C2=O)ccc1O,-0.1,1.8,23.4,-164.0,-1.6,35.7*,16.3,4.2
CC[n+]1c(C)sc2cc(OC)ccc21,0.5,-7.8,0.9,-1.6,-2.1,36.6*,-19.9,1.5
O=C(CNC(=O)c1ccccc1)NCCc1ccc(O)c(O)c1,/,13.6,10.7,-0.2,/,84.3*,73.0*,-5.4
c1ccc2c(c1)NCC1CCCN21 (centres undefined),/,76.1,103.5*,8.1,/,37.4*,-69.7,-3.6
O=C(NC(=S)Nn1cnnc1)c1ccccc1Br,2.1,7.1,-5.2,32.8,2.5,79.3*,78.2*,-5.5
CC1=C([N+](=O)[O-])C(c2ccc(O)c(O)c2)NC(=O)N1 (centres undefined),/,3.0,-14.4,10.8,/,83.8*,80.7*,-4.0
CCOc1ccc(C(=O)NCC(=O)Nc2ccc(N3CCOCC3)cc2)cc1OCC,1.5,-4.5,-4.2,-10.0,8.0,1.6,/,/
O=C(/C=C/c1cccc(Cl)c1)c1nc2ccccc2[nH]1,-0.6,-8.3,-2.0,2.8,1.0,32.4*,14.4,5.3
O=C(Cc1nnc(NC(=O)c2ccccc2)s1)N/N=C/c1cccc(O)c1,/,10.8,-5.4,-32.3,/,-4.7,/,/
Cc1coc2c1c(C)cc1oc(=O)c(CC(=O)N[C@@H](C)C(=O)O)c(C)c12,/,-2.7,1.3,11.1,/,-7.6,/,/
Cc1cccc(OCC2=NS(=O)(=O)c3ccccc3N2)c1,0.4,1.1,-4.3,4.2,5.3,5.3,/,/
CN1CCN(c2cc(-c3ccc4ccccc4c3)nc3ccnn23)CC1,/,/,/,-1.4,/,/,/,/
COc1ccccc1NC(=O)CCN1C(=O)C2CC=CCC2C1=O (centres undefined),/,6.7,-12.0,-8.8,/,-11.7,/,/
